Only some compounds are listed: those with a hit (about 2.4% of all), similar ones and a draw of the others.
M1 PAM = positive allosteric modulators of human M1 muscarinic receptor; P11229; CHO-K1 hM1, Fluo-8 calcium fluorescence, ACh EC20; 0% = ACh EC20, 100% = maximal ACh; activation, % at 3 µM; hit rate 0.088% among 360,000; AID 588819; in the data active = activation above about 19%, passing the limit was not always enough
Target sequence (P11229 whole entry, looked up): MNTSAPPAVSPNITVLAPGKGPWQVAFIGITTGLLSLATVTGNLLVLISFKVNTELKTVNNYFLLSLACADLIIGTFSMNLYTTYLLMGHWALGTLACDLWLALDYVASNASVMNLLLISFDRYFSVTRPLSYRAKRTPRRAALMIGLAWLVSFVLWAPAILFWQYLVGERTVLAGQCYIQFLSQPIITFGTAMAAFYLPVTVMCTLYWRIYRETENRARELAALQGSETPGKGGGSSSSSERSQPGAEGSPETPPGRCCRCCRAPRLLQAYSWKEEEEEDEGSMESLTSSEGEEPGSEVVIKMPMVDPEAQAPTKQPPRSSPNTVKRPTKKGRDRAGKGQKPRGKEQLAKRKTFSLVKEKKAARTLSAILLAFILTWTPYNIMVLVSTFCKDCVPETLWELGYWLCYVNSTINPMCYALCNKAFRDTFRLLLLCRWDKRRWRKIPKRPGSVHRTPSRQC
CHRM1 agonist = activates human CHRM1 receptor; activation, % at 3 µM; P11229; AID 588814; CHO-K1 hM1, Fluo-8 calcium fluorescence, agonist mode; 0% DMSO, 100% acetylcholine EC100; hit rate 0.33% among 360,000;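 active = activation above the run's mean compound activation plus 3 SD, cut at about 16% in these data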;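 also: peak over basal fluorescence ratio within a 140 s kinetic read after compound addition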
CHO-K1 Ca ag = M1 agonist counterscreen hit in parental CHO-K1 cells | activation, % at 3 µM | Fluo-8 calcium fluorescence; scaled to maximal ATP response, vehicle zero | hit rate 0.48% among 360,000 | AID 602248; in the data active = activation above about 15%;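 also: untransfected CHO-K1 host cells lacking M1 receptor as counterscreen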
M1 PAM parental = M1 PAM counterscreen hit in parental CHO-K1 cells | activation, % at 3 µM | hit rate 0.02% among 360,000 | AID 602247 | ATP EC20, Fluo-8 calcium fluorescence; 0% at ATP EC20, 100% at ATP max;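 active = activation above the run cutoff, the mean activation of all test compounds plus 3 SD, cut at about 40% in these data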;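 also: peak over basal fluorescence ratio in a 140 s read after ATP addition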
CHO-K1 Ca antag = M1 antagonist counterscreen hit in parental CHO-K1 cells; inhibition, % at 3 µM; ATP-induced calcium, Fluo-8 fluorescence; AID 602250; hit rate 0.6% among 360,000;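 active = inhibition above a per-plate cutoff, the plate's mean sample inhibition plus 3 SD, cut at about 24% in these data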;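 also: 0% = DMSO plus EC80 ATP and 100% = DMSO alone without ATP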
CHRM1 antagonist = antagonists of human M1 muscarinic receptor; hit rate 1.3% among 360,000; inhibition, % at 3 µM; CHO-K1 hM1, Fluo-8 calcium fluorescence, ACh EC80 antagonist; P11229;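 active = percent inhibition above its own plate's cutoff, namely the mean of that plate's compound wells plus 3 SD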;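 also: peak over basal fluorescence ratio during 140 s after agonist addition; 0% = ACh EC80 plus DMSO and 100% = DMSO alone without agonist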
* hit, by the source's call.

SMILES	M1 PAM	CHRM1 agonist	CHO-K1 Ca ag	M1 PAM parental	CHO-K1 Ca antag	CHRM1 antagonist
O=C(CN1CCN(c2ccccc2O)CC1)NC(=O)NCc1ccco1	0	2	0	-12	19	3
CCOC(=O)c1cnn(-c2ccccc2)c1-n1cccc1C(=O)C(=O)Nc1ccc(OC)cc1	19*	-1	0	-6	-7	-37
COc1ccc(S(=O)(=O)Nc2ccc3c(c2)C(=O)N([C@H](C)CO)C[C@H](C)[C@@H](CN(C)C(=O)Nc2c(C)noc2C)OCCCC[C@H](C)O3)cc1	-29	40*	1	22	-17	2
CC(C)Cn1c(N)c(C(=O)COC(=O)c2c(O)c(Cl)cc(Cl)c2Cl)c(=O)n(C)c1=O	28*	4	0	-1	-7	-21
Cc1nnc(SCC(=O)NC2CCCCCC2)n1C(C)C	-2	-3	0	-2	-2	2
COc1cc(Cn2c3ccc(NC(=O)NCCc4ccccc4)cc3c(=O)n2C)ccc1F	0	1	5	6	-11	-10
COc1ccc(NCC(=O)N/N=C/C=C\c2ccccc2)cc1	11	-1	0	14	-4	-7
O=C(c1cc2nc(-c3ccccc3)cc(-c3ccccc3)n2n1)N1CCCC1	-4	-7	16*	18	2	11
COc1cc(Nc2c3c(nc4ccccc24)CCCC3)cc(OC)c1OC	-8	-13	17*	7	4	14
O=C(COc1ccc2c(c1)OCO2)Nc1ccccc1F	8	-4	0	9	2	-6
O=C(Nc1ccc2snnc2c1)Nc1cccc2ccccc12	-7	17*	8	4	29*	-9
CC1CCN(CC(=O)N2CCN(c3ccccc3)CC2)CC1	-7	-8	0	11	-5	-1
Cn1ccn(CCCCCCn2ccn(C)c2=S)c1=S	4	-4	0	12	-14	-16
O=C(NNC(=S)NC(=O)c1cccc([N+](=O)[O-])c1)c1ccc(O)cc1	8	-3	0	1	-12	-9
COc1ccccc1NCC(=O)N/N=C/C=C/c1ccccc1	-10	-3	-1	-15	24*	11
Cc1onc(-c2ccccc2)c1C(=O)NNC(=S)NC(=O)/C=C/c1ccccc1	-10	40*	21*	6	-7	5
CN1CCC(N(C)C(=S)Nc2ccc(SC(F)F)cc2)CC1	-3	18*	1	9	-6	-1
CC(=O)c1cccc(NC(=O)Nc2ccc3c(c2)N(C)C(=O)CS3)c1	-18	5	15	-1	8	35*
CN(Cc1cn[nH]c1-c1ccc(-c2ccccc2)cc1)CC1CCOCC1	3	-5	17*	21	-2	-9
CCN=C(Nc1ccc2c(c1)OCO2)SC1CC(=O)N(c2ccc(OC)cc2)C1=O (stereo not given)	-7	0	4	10	4	27*
COc1ccc(C)c2sc(N(CCCN(C)C)C(=O)c3ccc(S(=O)(=O)N4CCc5ccccc5C4)cc3)nc12	-12	-7	19*	8	10	9
COc1cc(-c2csc(NC3CCCCC3)n2)cc(OC)c1OC	10	-7	0	-3	-17	-8
O=C(CCN1CCC2CCC(C2)C1)c1ccccc1 (stereo not given)	4	-4	0	-17	1	-17
CCN(CC)CCn1c2ccccc2c2nc3ccccc3nc21	-5	-8	2	7	-6	-1
CCOC(=O)[C@@H]1[C@H]2COc3ccccc3[C@@H]2N2C(=O)N(c3ccc(C(F)(F)F)cc3)C(=O)[C@@]12C	0	-4	0	2	-9	-1
SMILES	M1 PAM	CHRM1 agonist	CHO-K1 Ca ag	M1 PAM parental	CHO-K1 Ca antag	CHRM1 antagonist
NC(=O)N1CCN(CCCN2c3ccccc3Sc3cc(Cl)ccc32)CC1	-2	-8	1	5	-1	-1
OC(CN1CCCCCC1)CN(c1ccccc1)c1ccccc1 (stereo not given)	-26	-8	2	13	4	38*
Cc1ccc(N/N=C(\C#N)C(N)=S)cc1C	1	0	16*	-2	7	5
CC1c2cc3c(cc2CCN1C(=O)c1ccc(C(F)(F)F)cc1)OCCCO3 (stereo not given)	-23	-5	4	-10	-18	34*
CCOC(=O)CSc1nc2sc3c(c2c(=O)n1-c1ccc(OCC)cc1)CCN(C)C3	9	-6	-1	1	-6	-7
C=CCC1(CC=C)CCCN1C(=O)c1cc(COc2cncc(Cl)c2)on1	-13	-1	10	1	22	40*
FC(F)(F)c1cccc(NC(=S)Nc2cccc(NC(=S)Nc3cccc(C(F)(F)F)c3)n2)c1	3	-1	1	12	-2	0
O=C(Cc1nc(-c2ccc([N+](=O)[O-])cc2)cs1)Nc1ccccc1	7	18*	8	19	-7	-4
Cc1ccc(C)c(C(O)c2ncc(-c3ccccc3Cl)[nH]2)c1 (stereo not given)	-3	-3	1	11	-3	11
COc1ccc(NC(=O)CSc2ncccc2C(=O)OC(C)C)cc1OC	-7	-1	9	-9	27*	15
OC(CNC1CCCCC1)CON=C1CCSc2c(Cl)cccc21 (stereo not given)	-5	7	11	18	-16	2
CCNC(=O)C1(c2ccccc2)CCCC1	10	0	0	15	-16	-12
O=C(/C(=C/O)N=Nc1ccccc1)c1ccncc1	-3	-2	23*	-2	-7	4
COc1cc(C(=O)NCCc2ccc(S(N)(=O)=O)cc2)ccc1OCc1c(C)noc1C	0	-3	1	0	-8	0
S=C1SC2(CCCCCC2)NC2=C1CCCCC2	-20	0	13	4	10	19
CN(C)C(=O)c1ccc(Nc2nc(-c3cccs3)nc3ccccc23)cc1	-15	-2	5	-2	18	26*
COc1ccc(OCC(=O)Nc2ccccc2C(=O)N2CCOCC2)cc1	6	-1	17*	4	4	-4
CC(=O)Nc1cccc(-c2nc3ccccc3s2)c1	-2	-5	21*	3	14	6
O=C(COc1ccc(S(=O)(=O)N2CCOCC2)cc1)Nc1ccc(Br)cc1	0	-1	6	10	-5	-1
Cc1[nH]c(=O)sc1C(=O)NCc1ccc([N+](=O)[O-])cc1	8	-1	0	-11	35*	-8

Screens from PubChem BioAssay.
